This passage reports outcome and AC50 results from PubChem BioAssay (EPA / NIEHS).

What is called AC50 is the concentration at which the activity in the assay is half-maximal.

SMILES strings stand for the structures. Calls of active or inactive are those of the source. Rule for the calls: active = hit-call score of the fitted dose curve at least 0.9, where 1 is the maximum; inactive = score below 0.9.

Read-out in the assay: growth arrest and DNA damage 45 (GADD45G), GADD45G (gene 10912)
As to the kind of experiment: LTEA_HepaRG_GADD45G: Life Technologies and Expression Analysis (LTEA) Assay for growth arrest and DNA damage 45 (GADD45G) using HepaRG (AID 2283499). Conditions: mRNA level, 48 h; actives raise or lower the signal. As to the method:
LTEA_HepaRG is a cell based, multiplexed-readout assay that uses HepaRG, a human liver cell line, with measurements taken at 48 hours after chemical dosing on a 96-well plate.LTEA_HepaRG_GADD45G is one of 102 assay component(s) measured in the LTEA HepaRG cell culture assay. It is a marker of Cell proliferation, survival, death.Data from the assay component LTEA_HepaRG_GADD45G was analyzed into 1 endpoint. This assay endpoint, LTEA_HepaRG_GADD45G, was analyzed with bidirectional fitting relative to DMSO as the negative control and baseline of activity. Using a type of inducible reporter, measures of mRNA induction for gain or loss-of-signal activity can be used to understand regulation of transcription factor activity. To generalize the intended target to other relatable targets, this assay endpoint is annotated to the mutagenicity response intended target family, where the subfamily is Cell proliferation, survival, death.
A total of 1060 chemcials from the ToxCast library were tested in eight-point concentration-response experiments. Cell culture and cytotoxicity assays were conducted at Thermo Fisher Scientific's Custom Services facility (Madison, WI). A single lot of human HepaRG cells (Thermo Fisher Scientific, Frederick, MD) was used for the cell culture experiments. 96-well format collagen type I coated plates of human HepaRG cells were prepared using established methods. Briefly, cryopreserved HepaRG cells were thawed, plated at a density of approximately 100,000 cells/well in HepaRG Thaw, Plate, and General Purpose media (HPRG770, Thermo Fisher Scientific), and incubated for 48 hours. 0.5% DMSO was selected as vehicle control to balance the requisite need of DMSO in HepaRG cultures to maintain differentiation (for example, baseline metabolism, proportions of hepatocytes vs. cholangiocytes), while enabling further hepatic receptor pathway activation (for example, PXR and CAR) in response to chemical exposure. 48 hours after plating, the culture medium was replaced with HepaRG Serum-Free Incudtion Media. Cells were exposed to each test chemical in duplicate and maintained in CO2 incubators for another 48 hours. Chemical plates were thawed to room temperature and 200x concentrations of treatment groups were prepared. 8-point conentration-reponse curves were made with the highest exposure at 100 uM, followed by half-log dilutions, all in 0.5% DMSO. Each test plate contained variouse controls, induction positive controls (1mM phenobarbital), cytotoxicity positive controls ([…] aflatoxin B1), vehicle controls (0.5% DMSO), and total lysis controls (0.5% DMSO). Cell morphology images were taken using an Essen IncuCyte FLR automated microscope, with six 96-well plates imaged in about 24 minutes. Images were captured and exported and JPEG files. Spent culture media was transfered to black-well plates for the LDH assay, and remaining media was sorted at -80 C for later use. Cells were treated with RLT buffer and frozen until shipped for gene expression analysis. Total RNA was isolated from the cell suspension in 75 uL of Buffer RLT (Qiagen, Germantown, MD 20874) by Quintiles/Expression Analysis (Durham, NC) using a custom isolation procedure. Total RNA from each plate well was transferred to a preamplification plate. Fluidigm's 96.96 Dynamic ArrayTM (Fluidigm, Amsterdam, the Netherlands) technology was used for gene expression analyses by quantitative reverse transcription polymerase chain reaction (qRT-PCR, performed by Quintiles/Expression Analysis, Durham, NC)89. Standard TaqManTM Assays (Applied Biosystems/ThermoFisher Scientific, Foster City, CA) were used to assess the expression of 93 genes selected based on their selectivity and sensitivity to important hepatic receptors known to be modulated by environmental chemicals; importance in human hepatocyte functionality; and hepatotoxicity. […]
`Oc1cccc(O)c1`: the call was inactive.

Consider `c1ccc2c(c1)Cc1ccccc1-2`, for which the compound was called inactive.

`Cc1cc(CCN2CCN(c3nsc4ccccc34)CC2)cc2c1NC(=O)CC2(C)C`: the AC50 was 76.8 µM (active).

Consider `NC(=O)N(O)[C@@H]1C=C[C@H](Oc2cccc(Oc3ccc(F)cc3)c2)C1`, for which the compound was called inactive.

Take `OC1CCCCC1`: the outcome was inactive.

Regarding `CC(C)CCCCCCOC(=O)CCCCC(=O)OCCCCCCC(C)C`, the result was inactive.

On to `CCCCCCCCCCCCc1ccccc1S(=O)(=O)O`, for which the compound was classed as inactive.

Consider `CC#C[C@]1(O)CC[C@H]2[C@@H]3CCC4=CC(=O)CCC4=C3[C@@H](c3ccc(N(C)C)cc3)C[C@@]21C`, for which the AC50 was 40.8 µM (active).

Consider `COc1ccc([N+](=O)[O-])cc1N`, for which the result was inactive.

As to `CCc1ccc(CCOc2ccc(CC3SC(=O)NC3=O)cc2)nc1` (stereo not given), the AC50 is 11 µM (active).

For `OC1CCC(C2CCCCC2)CC1` (stereo not given), the compound was called inactive.

Regarding `O=c1c(-c2ccc(O)cc2)coc2cc(O)ccc12`, the compound was called inactive.

Turning to `CCCCCCCCCCCCN1CCCC1=O`, the compound was classed as inactive.

For `CCCOC(=O)c1ccc(O)cc1`, the result was inactive.

Consider `CCc1nn(C2CCCCC2)c2cc(C3(C#N)CCC(C(=O)O)CC3)ccc12` (stereo not given), for which the AC50 is 85.5 µM (active).

On to `COC(=O)CCCCC(=O)OC`, for which the outcome was inactive.

Take `CCCCOCCO`: the result was inactive.

Consider `CCCCCCC(=O)O`, for which the compound was called inactive.

With `CC(=O)CC(C)(C)O`, the outcome was inactive.

On to `NC(=O)N1C(=O)C(C(=O)c2cc(Cl)cs2)c2cc(F)c(Cl)cc21` (stereo not given), for which the AC50 is 30.4 µM (active).

Take `CC(C)(C)c1cccc(C(C)(C)C)c1O`: the outcome was inactive.

Consider `N#C[C@@H]1CC(F)(F)CN1C(=O)CNC1CC2CCC(C1)N2c1ncccn1` (stereo not given in full), for which the outcome was inactive.

Take `OCCC(F)(F)C(F)(F)C(F)(F)C(F)(F)C(F)(F)C(F)(F)F`: the compound was classed as inactive.

Take `CC(C)(C)c1ccc(O)c(C(C)(C)C)c1`: the compound was classed as inactive.

On to `C#C[C@]1(O)CC[C@H]2[C@@H]3CCC4=CC(=O)CC[C@@H]4[C@H]3CC[C@@]21C`, for which the compound was classed as inactive.

In the case of `COCC(C)O` (stereo not given), the outcome was inactive.

`Cc1oc(-c2ccccc2)nc1CCOc1ccc(C[C@H](Nc2ccccc2C(=O)c2ccccc2)C(=O)O)cc1`: the AC50 was 0.0219 µM (active).

Turning to `CC(C)(C)CC(C)(C)c1ccc(O)c(-n2nc3ccccc3n2)c1`, the result was inactive.

Take `COCC(C)OCC(C)O` (stereo not given): the compound was classed as inactive.

In the case of `CC(C)(C)c1cc(C(C)(C)C)c(O)c(C(C)(C)C)c1`, the compound was called inactive.

On to `CN(C)C=O`, for which the compound was classed as inactive.

As for `CCOC(=O)CC(O)(CC(=O)OCC)C(=O)OCC`, the compound was classed as inactive.

`OCCC(F)(F)C(F)(F)C(F)(F)C(F)(F)C(F)(F)C(F)(F)C(F)(F)C(F)(F)F`: the outcome was inactive.

As for `c1ccc2cc3c(ccc4ccccc43)cc2c1`, the AC50 was 15.5 µM (active).

Take `CCCCC(CC)COC(=O)CCCCC(=O)OCC(CC)CCCC` (stereo not given): the call was inactive.

In the case of `CN1CCC[C@H]1c1cccnc1`, the result was inactive.

As for `CCC(=C(c1ccc(O)cc1)c1ccc(OCCN(C)C)cc1)c1ccccc1`, the AC50 is 93 µM (active).

Turning to `CCCCCCCCOC(=O)CCCCCCCCC(=O)OCCCCCCCC`, the compound was classed as inactive.

Regarding `c1ccc2c(c1)ccc1ccccc12`, the result was inactive.

Consider `ClC1=C(Cl)C(Cl)(Cl)C(Cl)=C1Cl`, for which the compound was called inactive.
